Source: PubChem BioAssay (National Center for Advancing Translational Sciences (NCATS))
A selection: hits, their analogues and other compounds. The true share with any hit is near 1.4%.
hERG WT inh: KCNH2 (human, wildtype) channel inhibition | U2OS, BacMam KCNH2, thallium flux FluxOr; hits give low values | activity change, % at 1.84 µM | actives 0.37% (n = 340,000) | AID 720551;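 active means maximum activity change below -70%; inconclusive means maximum activity change between -70% and -50%; inactive means maximum activity change above -50%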; further: on the % scale 0 is the no-effect control and ±100 the full control effect
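U2OS cells were transduced with wild-type KCNH2 virus (2.03 x 10^8 / mL) for 4 h at room temperature, then cultured overnight at 37 C. Thallium flux was read with FluxOr dye. Rate constants were normalized to DMSO controls.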
Glioma ERSR ind: inducers of ER stress response in human glioma cells; actives 0.02% (n = 420,000); U87-MG GRP78 promoter luciferase reporter, 16 h; Potency, µM, for inactives: at the highest dose activation, usual class: activators; AID 602332; further: potency means the concentration at half of the fitted maximal effect; series mostly up to about 76 µM; % of control where 0% means no effect; nearly all actives have a fitted effect of over 35% in size
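Stably transfected U87-MG glioma cells carrying a GRP78-based luciferase sensor; 16 h compound incubation. Luminescence end-point read 10 min after Bright-Glo addition at room temperature.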
KCNH2 3.1 inh: blocks the human KCNH2 3.1 channel isoform; U2OS KCNH2 3.1, thallium flux FluxOr; hits give low values; activity change, % (tested at about 1.8 µM); actives 0.95% (n = 340,000);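 active means maximum activity change below -70%; inconclusive means maximum activity change from -70% to -50%; inactive means maximum activity change above -50%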;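 further: thallium influx rate constant from kinetic fluorescence after stimulation buffer; on the % scale 0 is the no-effect control and ±100 the full control effect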
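Measured as rate of thallium-driven FluxOr signal in transduced U2OS cells carrying the 3.1 channel, read kinetically for 2 min upon stimulation; values are rate constants scaled to DMSO control wells.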
RXFP1 ag: agonists of human relaxin receptor RXFP1; HEK293T-RXFP1 cAMP TR-FRET, 30 min; response scale: percent of porcine relaxin response, buffer zero; Potency, µM (highest dose often 57.5 µM), without a hit: at the top dose activation, actives largely listed as activators; actives 0.3% (n = 370,000); AID 2676; further: potency means the concentration at half of the fitted maximal effect; on the % scale 0 is the no-effect control and ±100 the full control effect; nearly all actives have a fitted effect of over 60% in size
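HEK293T cells stably expressing RXFP1 were pretreated with the PDE4 inhibitor Ro 20174, exposed to compounds for 30 min at 37C, lysed, and cAMP was read by TR-FRET. Data normalized to buffer (basal) and 29 nM porcine relaxin (100%).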
RXFP1 antagonist: antagonists of human relaxin receptor RXFP1; Q9HBX9; HEK293-RXFP1, relaxin-stimulated cAMP HTRF, 30 min; hits give low values; activity change, negative = inhibition, % at 57.5 µM; actives 0.59% (n = 350,000); AID 1259400;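 active means activity change of -60% or lower, but not beyond a set lower limit; inconclusive means change between -60% and -40%, or beyond the set limit; inactive means change above -40%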; further: on the % scale 0 is the no-effect control and ±100 the full control effect
PTHR1 ag: agonists of human PTHR1 parathyroid hormone receptor; Q03431; HEK293 GP2 PTHR1 cells, GloSensor cAMP luminescence, 1 h; Potency, µM (doses to about 115 µM), without a hit: at the highest dose activation, actives largely listed as activators; actives 0.075% (n = 410,000); further: potency means the concentration at half of the fitted maximal effect; nearly all actives have a fitted effect of over 55% in size
Target sequence (Q03431 whole entry, looked up): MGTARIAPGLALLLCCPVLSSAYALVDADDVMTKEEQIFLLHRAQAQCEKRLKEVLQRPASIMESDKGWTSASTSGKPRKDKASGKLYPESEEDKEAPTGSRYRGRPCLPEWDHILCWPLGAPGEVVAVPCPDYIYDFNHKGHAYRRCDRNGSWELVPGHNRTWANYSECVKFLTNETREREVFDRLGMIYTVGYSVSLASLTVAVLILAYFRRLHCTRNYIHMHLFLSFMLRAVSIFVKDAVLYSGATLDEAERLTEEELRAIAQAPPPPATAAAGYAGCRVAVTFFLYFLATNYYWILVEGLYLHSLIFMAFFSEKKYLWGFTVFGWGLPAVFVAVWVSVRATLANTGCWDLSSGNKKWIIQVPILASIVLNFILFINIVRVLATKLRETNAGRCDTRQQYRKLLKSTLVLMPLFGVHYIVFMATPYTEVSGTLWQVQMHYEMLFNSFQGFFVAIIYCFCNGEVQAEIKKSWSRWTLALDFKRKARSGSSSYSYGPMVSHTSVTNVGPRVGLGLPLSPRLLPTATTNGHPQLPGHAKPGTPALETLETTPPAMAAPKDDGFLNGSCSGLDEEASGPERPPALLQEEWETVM
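HEK-293-derived GP2 cells expressing PTHR1 and a GloSensor cAMP reporter, 3,000/well, plated overnight, given luciferin plus IBMX (each 0.5 mM as added) for 1 h at 37 °C, then compound for 1 h at 37 °C. Luminescence was read after 15 min at room temperature.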
* hit, by the source's call; i = inactive; ? = inconclusive; / = no result given; [ ] = remark or other dose. Unless noted, the call rests on the fitted dose curve; in most records, active means well fitted curve in the direction sought with a large enough effect; inconclusive means small, poorly fitted or top-dose-only effect, or another doubt; inactive means no such curve, though single readings can be large; an effect the other way counts as inactive or inconclusive.

SMILES	hERG WT inh	Glioma ERSR ind	KCNH2 3.1 inh	RXFP1 ag	RXFP1 antagonist	PTHR1 ag
CC1Cc2ccccc2N1C(=O)COC(=O)c1cccnc1Cl (stereo unspecified)	7	-2%	-5	0%	-4	-12%[57.5 µM]
C[C@@]12C(=O)Nc3ccc(Br)cc3C(=O)N1[C@H]1c3cc(Cl)ccc3OC[C@@H]1[C@@H]2c1ccccc1	-3	-3%	-74*	0%	/	i
Cc1csc(=O)n1CC(=O)OCc1nnc(-c2ccccc2)o1	-2	0%	22	0%	-9	-27%
CCS(=O)(=O)N1CCC(C(=O)NCCc2ccc(OC)c(OC)c2)CC1	5	-3%	-2	-2%	0	i
O=c1[nH][nH]c(-c2ccccc2)c1-c1ccccc1	-9	-4%	-1	/	-1	i
Cc1cc(Br)c2nc3c(c(C(=O)O)c2c1)CCCCC3	2	-2%	11	2.2µM*	52	6%
CCOc1ccc(C(=O)c2cn(CC(=O)Nc3ccc(OC)cc3)c3cc4c(cc3c2=O)OCO4)cc1	/	1%	/	25µM*	/	i
C[C@@]12C(=O)N(CC3CCCO3)CC(=O)N1[C@H]1c3cc(Cl)ccc3OC[C@@H]1[C@@H]2c1ccccc1 (stereo partly specified)	3	-3%	-93*	/	/	-12%
Cc1ccc2[nH]c3c(=S)nc[nH]c3c2c1	-4	-1%	6	3.5µM*	19	i
Nc1nc(NCCc2ccc(O)cc2)nc2nc(-c3ccco3)nn12	/	14%	/	/	/	/
Cc1ccc(NC2=CC(=O)CC(C)(C)C2)cc1C	2	-3%	15	-1%	15	-1%[57.5 µM]
C=CCn1c(SC(C)C(=O)Nc2ccc(F)c(F)c2F)nnc1C1CC1 (stereo unspecified)	-8	-1%	-128*	0%	2	-9%
O=C(CNC(=O)C12CC3CC(CC(C3)C1)C2)N/N=C\c1ccco1	29	-4%	7	0%	-7	-19%
C=CCOC(=O)C(C#N)c1nc2ccccc2nc1N1CCN(Cc2ccccc2)CC1 (stereo unspecified)	?	-4%	-87*	0%	-6	i
CCOC(=O)C1(CCc2ccccc2)CCN(Cc2c(O)cccc2OC)CC1	-4	-8%	6	2%	-37	-23%
c1ccc(N2CCN(c3ccccc3)C2c2cccs2)cc1	-132*	1%	3	0%	-17	19%[57.5 µM]
COc1cc(C(=O)NCC(=O)NNC(=O)CN(C)S(=O)(=O)c2ccc(Cl)cc2)cc(OC)c1OC	-5	-4%	5	/	-11	-19%
c1ccc(Nc2c3c(nc4ccccc24)CCC3)cc1	9	-9%	-7	1%	?	-35%
Cc1cc(/C=N/n2cnnc2)c(C)n1-c1ccc(OCc2ccc(F)cc2)cc1	-3	-1%	-18	0%	-68*	-13%[57.5 µM]
N/C(=N\c1nc2c(c(=O)[nH]1)CCC2)Nc1cccc(Cl)c1	7	-5%	-1	2%	-8	i
